Experimental findings from PubChem BioAssay AID651815 (National Center for Advancing Translational Sciences (NCATS), 2012) are described below.

SMILES strings stand for the structures. Screen size: about 2,100 compounds; about 1,100 (52%) were called active. Another 29% or so got no clear call; they are omitted. So high a share suggests a set chosen from earlier hits. Some of the results follow. Unmarked numbers belong to inactive results. Calls come from the whole dose curve; as a rule, active = well fitted inhibition curve with a large enough effect; inconclusive = small, poorly fitted or top-dose-only effect; inactive = no such curve, though single readings can be large or run the other way.
% is set by controls: 0 for no effect and ±100 for the full control effect; potency is the fitted concentration of half-maximal effect.

DNA dC->dU-editing enzyme APOBEC-3F (Homo sapiens), sequence (Q8IUX4 whole entry, looked up): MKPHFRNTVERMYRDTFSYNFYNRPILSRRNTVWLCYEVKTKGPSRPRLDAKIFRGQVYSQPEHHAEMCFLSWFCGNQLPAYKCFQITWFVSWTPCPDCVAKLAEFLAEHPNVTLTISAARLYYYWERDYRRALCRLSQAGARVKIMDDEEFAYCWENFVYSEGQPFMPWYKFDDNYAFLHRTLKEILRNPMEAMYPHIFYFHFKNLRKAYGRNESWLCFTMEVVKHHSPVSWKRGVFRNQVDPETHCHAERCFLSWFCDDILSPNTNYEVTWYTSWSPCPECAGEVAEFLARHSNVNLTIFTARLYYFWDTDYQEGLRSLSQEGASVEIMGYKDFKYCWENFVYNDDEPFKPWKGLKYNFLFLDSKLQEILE

The assay has as its target DNA dC->dU-editing enzyme APOBEC-3F (Homo sapiens) (UniProt Q8IUX4). Briefly: qHTS for inhibitors of Vif-A3F interactions: Cherry picks counterscreen. Note: nearly all actives have a fitted effect of over 65% in size. The conditions noted are these: HeLa A3F-eYFP/Vif cells, eYFP fluorescence, 24 h; series mostly up to 46.1 µM; activity, negative = inhibitor: at the top concentration. An excerpt:
The recent discovery and characterization of host restriction factors, which provide a potent defense to invading retroviruses, has provided new targets for antiviral drug development. APOBEC3G (A3G) and APOBEC3F (A3F) are potent cytidine deaminases that block HIV-1 replication; HIV-1 expresses the Vif protein, which counteracts A3G and A3F by binding to them and inducing their proteasomal degradation. The Vif-A3G and Vif-A3F interactions provide two potential targets for development of small molecules which can interfere with the ability of Vif to degrade A3G or A3F. […] To identify inhibitors that can interfere with Vif mediated degradation of A3G and A3F, we have developed Hela cell lines that stably express A3G or A3F tagged with eYFP at the C-terminal end (A3G-eYFP or A3F-eYFP, respectively) and Vif. In the absence of an inhibitor, Vif induces degradation of A3G-eYFP and A3F-eYFP, and the cells are not fluorescent. In the presence of an inhibitor, it is expected that Vif will be unable to degrade A3G-eYFP and/or A3F-eYFP, resulting in an increase in yellow fluorescence. In this counterscreen assay, Vif A3F was screened against the cherry picks ordered from the MLSMR. NIH Chemical Genomics Center [NCGC] NIH Molecular Libraries Probe Centers Network [MLPCN] MLPCN Grant: MH093245 Assay Submitter (PI): Vinay Pathak, National Cancer Institute
A3F-Vif cells were harvested from T225 flask and resuspended in phenol free OPTI-MEM medium with 5% FBS. Then 5 uL of 140,000 cells/mL resuspended cells was dispensed into each well of low base Aurora COC 1,536-well plates (black walled, clear bottom) using a Multidrop Combi dispenser. After overnight culture at 37 deg C with 5% CO2, a total of 23 nL of compounds at 5 selected concentrations from the NPC or positive control (2 mM stock of MG132) in DMSO was transferred to each well of the assay plate using a pintool (Kalypsys, San Diego, CA), and the plates were further incubated at 37 deg C with 5% CO2 for 24 hours. After that, the plates were measured on Acumen Explorer (TTP Lab Tech). The fluorescence was detected by 488 nm/Ex and […].
For orientation: In qHTS, concentration-response curves come from the screen itself.
On to `CCOC(=O)c1c(-c2ccc(C)cc2)csc1NC(=O)/C(C#N)=C/c1ccc(O)c(OC)c1`, for which the “activity, negative = inhibitor” value was 16.7% [at 36.9 µM].

`Cc1cccc(N=C2NC(=O)/C(=C/c3cccn3C)S2)c1`: the “activity, negative = inhibitor” value is -27.7% [at 36.9 µM].

Turning to `Cc1ccc2c(c1C)NC(=O)CC(c1ccccc1O)=N2`, the “activity, negative = inhibitor” value is 6.28%. As for `CCOc1cc(N(CC)CC)ccc1/C=C(/C#N)c1nc2ccccc2[nH]1`, the “activity, negative = inhibitor” value is 47.3%. As to `O=C(/C=C/c1ccco1)N1CCc2ccccc21`, the “activity, negative = inhibitor” value was -25.8%. Take `NC(=O)CSc1nc2c(sc3ccccc32)c(=O)n1CCCC(=O)NCC1CCCO1` (configuration not stated): the “activity, negative = inhibitor” value was -9.59%. For `Cc1cc(C)nc(NC(=S)Nc2cccc(Cl)c2Cl)c1`, the “activity, negative = inhibitor” value is -15.2%.

Take `O=[N+]([O-])c1ccc(Oc2cccc3cccnc23)c([N+](=O)[O-])c1`: the Potency was 14 µM (active). With `Cc1sc2ncnc(SCC(=O)NC(C)(C)C)c2c1C`, the “activity, negative = inhibitor” value is 2.59%. In the case of `Cc1cc(C)n(-c2nnc3n2N=C(c2c[nH]c4ccccc24)CS3)n1`, the Potency was 12.5 µM (active). Take `CC(=O)/C(N=Nc1cc(C)ccc1O)=C(\C)O`: the Potency was 16.4 µM (active). As for `COCc1cc(C)nc(SCC(=O)Nc2ccc3[nH]c(=O)[nH]c3c2)c1C#N`, the “activity, negative = inhibitor” value was -19.9%. `CCc1ccc(C(=O)NC(=S)Nc2ccc(N3CCOCC3)cc2)cc1`: the “activity, negative = inhibitor” value was 3.84%. Regarding `Cc1ccc(/C=C2/CNC/C(=C/c3ccc(C)cc3)C2=O)cc1`, the Potency is 9.94 µM (active). `COc1ccccc1CCC(=O)Nc1ccc2c(c1)c(=O)n(C)n2Cc1ccc(F)cc1`: the Potency is 15.8 µM (active). Regarding `COc1ccc2c(c1)N(C)/C(=C/c1cccc[n+]1C)S2`, the Potency is 14 µM (active). Still for that read-out and setting: the figure for `CN(C)c1ccc(/C=C/c2ccncc2)cc1` is 9.2 µM (active). For `Cc1ccc(-c2nc(SCCOc3ccccc3C)n3[nH]c(=O)cc3n2)cc1`, the “activity, negative = inhibitor” value was 4.56%. Consider `COc1ccc(OCCCC(=O)N2CCN(S(=O)(=O)c3cccc(F)c3)CC2)cc1`, for which the “activity, negative = inhibitor” value is 8.38%.

In the case of `COC(=O)Nc1ccc(S(=O)(=O)N2CCCc3ccccc32)cc1`, the Potency is 5.59 µM (active).

Consider `N#C/C(N=Nc1ccccc1O)=N\Nc1ccccc1O`, for which the Potency is 5.17 µM (active). As to `O=C(COc1ccccc1)NC(=S)Nc1cccc2c(O)cccc12`, the “activity, negative = inhibitor” value was -26.3% [at 36.9 µM]. Consider `S=C(NN=Cc1ccccn1)Nc1ccccn1`, for which the “activity, negative = inhibitor” value was 13.5%. With `Cc1cc(N)cc(C)c1-c1c(Br)cc(N)cc1Br`, the Potency was 12.5 µM (active). With `CC(=O)Nc1ccc(-c2ccnc3c2CC(C(=O)NCc2cccc(Cl)c2)O3)cc1` (configuration not stated), the Potency was 3.53 µM (active).

As for `C=C1C(=O)O[C@H]2C1CC[C@@](C)(O)C13C=CC(C)(C21)C1(C3)C(=O)O[C@@H]2C3C(C)=CCC3[C@](C)(O)C[C@H](OC(C)=O)C21` (some centres not stated), the Potency is 17.7 µM (active).

As to `CC(=O)c1cccc(-c2ccnc3c2CC(C(=O)NCc2ccco2)O3)c1` (configuration not stated), the Potency is 1.98 µM (active). Turning to `CCOC(=O)C1=C(Cc2ccc(F)cc2)C(=O)c2ccccc2C1=O`, the Potency is 16.4 µM (active). Take `CC(C)(C)c1ccc(-c2csc(NC(=O)CN3C(=O)NC4(CCCCC4)C3=O)n2)cc1`: the “activity, negative = inhibitor” value is -14.8%. On the same count and under the same terms, the figure for `O=C1c2cccc3c(N4CCCCC4)ccc(c23)C(=O)N1c1ccc(O)cc1` is 36.7% [at 36.9 µM]. Take `CN(C)c1ccc(/C=C/C(=O)c2ccc(O)cc2)cc1`: the Potency was 4.61 µM (active). With `COc1ccccc1N1CCN(C(=O)c2ccc3ncsc3c2)CC1`, the “activity, negative = inhibitor” value is -27% [at 36.9 µM].

As to `CN(C)c1ccc(/C=C2\NC(=S)N(Cc3ccccc3)C2=O)cc1`, the Potency was 2.23 µM (active). On to `Cc1ccc(C=NNC(=O)c2cc(-c3cccnc3)nc3ccccc23)o1`, for which the Potency is 8.86 µM (active). Take `COc1ccc(OC)c(CNc2nc3ccc(C)cc3n3nnnc23)c1`: the Potency is 8.2 µM (active).

In the case of `O=c1[nH]cnc2n[nH]nc12`, the Potency was 10.3 µM (active). Same read-out and setting: the figure for `CC[n+]1c(/C=C/Nc2ccccc2)oc2ccc(OC)cc21` is 16.4 µM (active). `O=S(=O)([N-]c1nc2ccccc2nc1-[n+]1ccc(-c2ccncc2)cc1)c1ccccc1`: the Potency was 18.4 µM (active). In the case of `O=C(Cn1cnc2c(cnn2-c2ccc(F)cc2)c1=O)NCc1ccco1`, the Potency is 9.94 µM (active).

On to `COc1ccc(Cl)cc1NC(=O)CN(C)CC(=O)Nc1ccccc1N1CCOCC1`, for which the Potency is 3.53 µM (active). On to `O=C(Cn1ncc(Cl)c(Cl)c1=O)Nc1ccc2c(c1)OCO2`, for which the Potency was 15.8 µM (active). `COc1cc(/C=C(\C#N)c2nc3ccccc3s2)ccc1OCC(=O)Nc1ccccc1`: the Potency was 15.8 µM (active). Take `Cc1ccc2c(c1)Sc1c(ccc3ccccc13)N2`: the Potency is 16.4 µM (active). Take `CCCCn1c(N)c(N(CC(C)C)C(=O)Cc2ccc(S(=O)(=O)N3CCOCC3)s2)c(=O)[nH]c1=O`: the Potency is 16.4 µM (active). In the case of `O=C1CSC(=S)N1Cc1cccnc1`, the Potency is 13 µM (active).

For the compound `C/C(CC(=O)NCc1ccco1)=N\NC(=O)COc1ccc(Cl)cc1Cl`, the Potency is 12.5 µM (active). Consider `Cn1nnc2c[n+](CC(=O)c3ccc(Cl)cc3)cc(Br)c21`, for which the Potency is 17.7 µM (active).
